Data: PubChem BioAssay AID1981 (Southern Research Specialized Biocontainment Screening …, 2009)
The whole screen tested about 2,200 compounds, of which about 480 (22%) were called active. A selection follows. Measured potencies and affinities stand elsewhere. Unmarked numbers belong to inactive results. No rule for the calls is given here.

Assay: S. Typhimurium GFP fluorescence modified counterscreen for PhoP regulon inhibitor project dose response (AID 1981);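 also: 0% = induced DMSO wells and 100% = uninduced wells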
Conditions: 4 h; series mostly up to 150 µM; inhibition: at the top concentration

Structure (SMILES)	inhibition
CCOC(=O)C1=NNC2(c3ccc(Cl)cc3)C(=O)N(c3cc(C)cc(C)c3)C(=O)C12 (configuration not stated)	-7.93%
CCn1nc(C(=O)OC(C(=O)c2c[nH]c3ccccc23)c2ccccc2)c2ccccc2c1=O (configuration not stated)	39.2%
Cc1ccc(/C=N/NC(=O)Cn2cnc3ccccc32)o1	-14.7%
COc1cccc(/C=N/NC(=O)c2ccc(-c3ccccc3)cc2)c1O	11.6%
c1ccc2c(N3CCCCCC3)nc(-c3ccncc3)nc2c1	1.68%
Brc1ccc(OCCn2ccnc2)cc1	11.1%
Oc1ccccc1-c1nc(/C=C/c2ccccc2)nn1-c1ccccc1	-36.1%
CC(C)OC(=O)c1ccc(NC(=O)c2ccccc2)cc1	-11.2%
Cc1cc(C)c(NC(=S)NC(=O)c2ccc(-c3ccccc3)cc2)c(C)c1	2.08%
O=C(Cc1cccs1)N(c1ccccc1)C1C=CS(=O)(=O)C1 (configuration not stated)	-11.7%
Oc1[nH]c(=S)sc1/C=C1\C(c2ccccc2)=Nc2ccccc21	-4.64%
Oc1ccc(Br)cc1-c1ccn[nH]1	-8.94%
O=C(CSc1nc2ccccc2[nH]1)Nc1ccc(F)c(F)c1	-2.94%
Cc1ccc(O)c(-c2cc(-c3ccccc3C)[nH]n2)c1	15.8%
Clc1c(OCCCn2ccnc2)ccc2ccccc12	-2.83%
Cc1ccc(C)n1-c1cc([N+](=O)[O-])ccc1-n1ccnc1	1.81%

Structure (SMILES)	inhibition
CN(CCO)Cc1csc2ccc(Br)cc12	10.8%
O=C(Nc1cccc2ccccc12)OC1C=CS(=O)(=O)C1 (configuration not stated)	0.66%
CN(C)C=NC(=O)c1[nH]c2ccc(Cl)cc2c1-c1ccccc1	-3.96%
Cn1cnnc1SCC(=O)Nc1cccc(C(=O)O)c1	-3.44%
Cc1nnc(SC(C)C(=O)Nc2ccc(S(=O)(=O)N3CCCCCC3)cc2)s1 (configuration not stated)	-5.05%
CCOC(=O)N1CCN(C(=O)c2cn(CC(C)C)c(=O)c3c2c2ccccc2n3C)CC1	-15.5%
CCOC(=O)c1cn(CC)c2cc(N3CCOCC3)c(F)cc2c1=O	-4.83%
N#CC1=C(S)N(c2ccccc2)C(c2ccc(-c3ccccc3Cl)o2)NC1=O (configuration not stated)	38.9%
Cc1ccc(O)c(-c2cc(-c3cccc(F)c3)n[nH]2)c1	17.5%
Cc1ccc2nc(C)c(CN3CCN(c4ccc([N+](=O)[O-])cc4Cl)CC3)n2c1	6.83%
O=S(=O)(Nc1ccc(Cc2ccncc2)cc1)c1ccc(Br)s1	-5.89%
Nc1ccc2oc3ccc(N)cc3c(=O)c2c1	5.55%
Nc1ccc2oc(=O)c3ccccc3c2c1	15.3%
COc1ccc(-n2ncc(S(=O)(=O)c3ccccc3)c2-c2ccc(Cl)cc2)cc1	-1.69%
COc1ccc2nc(SCC(=O)N(C)C3CCCCC3)c(C#N)cc2c1	11.2%
CCCn1c(SCC(=O)NCCc2ccccc2)nnc1-c1cccnc1	-17.2%
